Measured values: the supplement of paper PMC4188521

Compound: CCc1cnn2c(NCc3ccc[n+]([O-])c3)cc(N3CCCC[C@H]3CCO)nc12 [dinaciclib]
Test: cell viability remaining relative to DMSO control; higher = less cytotoxic (more viable cells)
Conditions: 100 nM; 24 h
Outline: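 Solid tumour cell lines from commercial cell banks were exposed to 100 nM of the test compound for 24 hr, with final DMSO ≤0.2%. Viability was read as ATP luminescence with the CellTiter-Glo assay, following the manufacturer's instructions. Remaining viability is the ratio of light units in treated wells to DMSO-treated control wells, expressed as % of DMSO control. Values are means of 2–6 plates with triplicate wells per plate.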

Row | Target | cell viability remaining
1 | OVCAR8 | 104%
2 | MG63 | 86.8%
3 | CAKI1 | 63.5%
4 | NCI-H322 | 69.1%
5 | H69 | 87.1%
6 | SW1271 | 80.7%
7 | MSTO211H | 68.4%
8 | HCC1428 | 19.7%
9 | SKMEL24 | 81.7%
10 | HCC827 | 67.9%
11 | NCI-H1395 | 36%
12 | ZR751 | 91.3%
13 | SW403 | 74.9%
14 | H2122 | 48.2%
15 | COLO704 | 78.2%
16 | HCT116 | 55.4%
17 | OV56 | 59.1%

Row | Target | cell viability remaining
18 | MDAMB468 | 29.1%
19 | U87MG | 63%
20 | H446 | 51.2%
21 | HT29 | 57.8%
22 | HLE | 37.7%
23 | HCC44 | 85.8%
24 | 22RV1 | 50.2%
25 | TYKNU | 83.8%
26 | OAW42 | 44.2%
27 | KLE | 91.8%
28 | OVSAHO | 61.8%
29 | SW900 | 74.3%
30 | SW948 | 72.6%
31 | NUGC4 | 108%
32 | HT1080 | 88.8%
33 | OVMANA | 87.9%
